{"source": "PubChem BioAssay AID493200", "about": "(National Center for Advancing Translational Sciences (NCATS), 2011)", "note": "Inconclusive results are not listed. Unmarked numbers belong to inactive results. Active and inactive are the calls of the source. Calls come from the whole dose curve; as a rule, active = well fitted activation curve with a large enough effect; inconclusive = small, poorly fitted or top-dose-only effect; inactive = no such curve, though single readings can be large or run the other way. Potency is the fitted concentration of half-maximal effect.", "data": [{"test": "qHTS Assay for Rab9 Promoter Activators: Initial hit validation from the primary screen; for activation: % of control where 0% means no effect", "conditions": "Huh7 Rab9 promoter luciferase reporter, 24 h; series mostly up to 46.1 µM; activation: at the top concentration", "summary_of_the_method": "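Luciferase signal, read 10 min after Amplite reagent, reports Rab9 promoter activation. Compounds in DMSO were applied for 24 h at 37C to Rab9-luciferase Huh7 cells, pre-incubated 2 h in reduced-serum medium with 10% FBS.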", "units": {"activation": "%"}, "values": [{"molecule": "Nc1ccc(C(=O)Nc2ccccc2N)cc1", "Potency": "15800 nM (active)"}, {"molecule": "CCCN(CCC)CCCNC(=O)c1cc2cc3ccc(Cl)cc3nc2o1", "activation": -13}, {"molecule": "O=C(CSc1nnc(-c2ccccn2)o1)Nc1ccccc1Cl", "Potency": "888 nM (active)"}, {"molecule": "COc1ccc(S(=O)(=O)N2CCCC(C(=O)NCc3ccncc3)C2)cc1Cl", "note": "(configuration not stated)", "activation": -11.2}, {"molecule": "COCCNC(=O)C1CCC(CNS(=O)(=O)c2ccc(F)cc2)CC1", "note": "(configuration not stated)", "activation": -4.18}, {"molecule": "Cc1cc(C)cc(N(CC(=O)NC2CCCC2)C(=O)CNC(=O)c2ccco2)c1", "activation": -0.368}, {"molecule": "COCCNC(=O)CN1C(=O)NC(c2ccccc2)(c2ccccc2)C1=O", "activation": -2.37}, {"molecule": "Cc1ccc(C(=O)NC2CCN(CC(=O)Nc3c(C)cc(C)cc3C)CC2)cc1", "activation": -10.8}, {"molecule": "Cc1cc(C)c2c(N)c(C(=O)Nc3ccc([N+](=O)[O-])cc3)sc2n1", "Potency": "499 nM (active)"}, {"molecule": "COc1ccc(-c2csc(N(CCCN(C)C)C(=O)c3ccccc3C)n2)cc1", "activation": -38}, {"molecule": "O=C(CCCC(=O)N(CC(=O)NC1CCCCC1)c1cccc(F)c1)Nc1ccccn1", "activation": -0.895}, {"molecule": "O=C(NC1CCCC1)C(c1ccc(F)cc1)N(C(=O)c1csnn1)c1ccccc1", "note": "(configuration not stated)", "activation": 5.07}, {"molecule": "O=C(C[N+]1(CC#Cc2ccccc2)CCCCC1)c1ccccc1", "activation": 0.37}, {"molecule": "COc1ccc(/C=C\\c2onc(C)c2S(=O)(=O)N2CCC(C(=O)NCCC(C)C)CC2)cc1", "activation": -9.91}, {"molecule": "Cc1cccc(NC(=O)CSc2nc3ccccc3o2)c1", "activation": 7.11}, {"molecule": "CC1CCCN(S(=O)(=O)c2ccc(C(=O)Nc3nnc(-c4ccncc4)o3)cc2)C1", "note": "(configuration not stated)", "activation": -34.8}, {"molecule": "CCOc1ccc(S(=O)(=O)NCc2ccccc2)cc1C(N)=O", "activation": -17.8}]}]}
